Out of some 200,000 compounds screened, about 50 (0.03%) were called active. How the calls were made is not given here. What follows is part of a selection rich in actives, with near analogues and random picks from the rest. Results with a measured potency or affinity are listed apart.

For the experiment, the target named is Alkaline phosphatase, tissue-nonspecific isozyme (Homo sapiens) (UniProt P05186). Description: stimulation of alkaline phosphatase TNAP activity – biochemical, luminescent, no phosphate acceptor, uHTS, primary screen (AID 1001). Conditions: purified TNAP, luminescent activation assay, at 20 µM, active compounds read high.
Chain of Alkaline phosphatase, tissue-nonspecific isozyme (Homo sapiens) (P05186 whole entry, looked up): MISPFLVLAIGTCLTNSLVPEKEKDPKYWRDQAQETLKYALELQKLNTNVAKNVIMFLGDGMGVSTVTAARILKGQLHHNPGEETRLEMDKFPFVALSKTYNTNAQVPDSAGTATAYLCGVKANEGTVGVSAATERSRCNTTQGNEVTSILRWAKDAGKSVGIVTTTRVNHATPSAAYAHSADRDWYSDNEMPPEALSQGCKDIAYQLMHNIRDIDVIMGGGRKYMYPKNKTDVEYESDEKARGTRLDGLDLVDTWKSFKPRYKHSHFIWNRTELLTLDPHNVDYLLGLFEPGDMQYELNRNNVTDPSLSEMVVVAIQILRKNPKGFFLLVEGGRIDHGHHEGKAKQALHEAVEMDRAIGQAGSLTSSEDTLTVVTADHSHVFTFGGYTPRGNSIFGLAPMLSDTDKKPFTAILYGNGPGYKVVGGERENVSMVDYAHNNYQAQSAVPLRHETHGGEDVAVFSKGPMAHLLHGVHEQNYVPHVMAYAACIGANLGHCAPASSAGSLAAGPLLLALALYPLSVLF
On to `COc1ccc2nc(C)cc(SCC(=O)NNC(=O)COc3cccc4ccccc34)c2c1`, for which the activation fold was 2.1 (inactive).
The same measure for `Fc1ccc(C2CC(c3ccc(F)cc3)n3ncnc3N2)cc1` (configuration not stated): 1.1 (inactive); for `Cc1ccc(C)c(NC(=O)CS(=O)(=O)c2c[nH]c3ccccc23)c1`: 1 (inactive); for `C/C(=N\NC(=O)c1ccc(Cn2cc([N+](=O)[O-])cn2)o1)c1cccc(NC(=O)C(C)C)c1`: 1.1 (inactive).
For `Cc1ccc(NC(=O)NC2(C(=O)NCc3ccccc3)CCCCC2)cc1`, the activation fold was 1.1 (inactive).
The same measure for `O=C1N(CCCCN2C(=O)C3(OCCO3)c3ccccc32)c2ccccc2C12OCCO2`: 1.2 (inactive).
On to `COC(=O)Cn1c(CN2CCC(Cc3ccccc3)CC2)nc2c1c(=O)n(C)c(=O)n2C`, for which the activation fold was 1.1 (inactive).
As for `C/C(=N\NC(=O)c1nn(C)cc1Cl)c1ccncc1`, the activation fold is 1.2 (inactive).
For `CCOCCCNC(=O)CCC(=O)NNc1nc2ccccc2c2nc(-c3ccccc3)nn12`, the activation fold is 2.1 (inactive).
The same measure for `Cc1coc(C)c1C(=O)CC1(O)C(=O)N(CCc2ccccc2)c2ccccc21` (configuration not stated): 1.1 (inactive); for `COc1cccc(C(=O)NNC(=O)c2ccccc2-n2cccc2)c1`: 1.3 (inactive).
The same measure for `C=CCNC(=S)NNC(=O)C(CCCC)CC(C)O` (configuration not stated): 1.7 (inactive); for `CCc1cc2c(=O)[nH]c(-c3ccccn3)nc2s1`: 1.8 (inactive); for `O=c1[nH]c(NCCO)nc2c1C1(CCCCC1)Cc1ccccc1-2`: 1 (inactive).
The same measure for `O=S1(=O)NC2CCCCCN2c2ccc(F)cc21` (configuration not stated): 1.1 (inactive); for `CCNC(=S)NNC(=O)c1cc(C)nc2ccccc12`: 1.7 (inactive); for `CN(C)CCNC(=O)c1ccc(-c2nn(C)c(=O)c3ccccc23)cc1`: 1.1 (inactive).
Turning to `OC(Cn1ccnc1)c1ccc(Cl)cc1Cl` (configuration not stated), the activation fold is 1 (inactive).
For `COCc1nnc(NC(=O)c2ccc(OC)cc2OC)s1`, the activation fold is 1.1 (inactive).
Turning to `CC(=O)NNc1ncnc2c1cnn2-c1ccc(C)c(Cl)c1`, the activation fold was 2.2 (inactive).
The same measure for `O=c1cc(NCc2ccc3c(c2)OCO3)[nH]c(=O)n1-c1ccc(Cl)cc1`: 1.1 (inactive); for `Cc1ccc2nc(-c3ccccc3)c(CN3CCN(c4ccccc4F)CC3)n2c1`: 1.1 (inactive); for `COC(=O)NNC(=O)c1ccc(C(C)(C)C)cc1`: 1.1 (inactive).
With `CCn1c(CNc2ccc(C(=O)O)cc2)nc2ccccc21`, the activation fold was 1.1 (inactive).
For `Clc1ccc(OCCn2ccnc2)c(Cl)c1`, the activation fold is 1 (inactive).
With `Cn1c(NCCCO)nc2c(c1=O)C1(CCCCC1)Cc1ccccc1-2`, the activation fold is 1 (inactive).
The same measure for `Cc1cc2oc(=O)cc(CN3CCN(Cc4ccccc4)CC3)c2cc1Cl`: 1 (inactive).
Next, `Cc1ccc(CC(=O)Nc2nc3ccccc3s2)cc1`: 1 (inactive); `CCOC(=O)/C(N=Nc1sc(C(=O)OCC)c(C)c1C(=O)OCC)=C(\C)O`: 1 (inactive).
Regarding `O=c1cc(N2CCc3ccccc3C2)[nH]c(=O)n1Cc1ccc(F)cc1`, the activation fold was 1 (inactive).
Next, `COc1ccc(Cl)cc1NC(=O)CN1CCC(n2nnc3ccccc32)CC1`: 1.1 (inactive); `CCOc1ccc(-n2cc(-c3ccccc3)c3c(N4CCOCC4)ncnc32)cc1`: 1.1 (inactive); `Cn1cc(Cl)c(C(=O)NC2CCCC2)n1`: 1.1 (inactive).
`CCCCN1CNC(=S)N(Cc2ccccc2)C1`: the activation fold was 0.9 (inactive).
The same measure for `O=C(CN1CCOCC1)NCCC12CC3CC(CC(C3)C1)C2`: 1.2 (inactive); for `CCOC(=O)c1csc(Nc2nc3ccc(F)cc3s2)n1`: 1.1 (inactive); for `c1ccc2c(c1)Nc1nccnc1S2`: 1 (inactive).
Turning to `Clc1ccc(-c2nc3ccccn3c2CN2CCCCC2)cc1`, the activation fold is 1.1 (inactive).
The same measure for `N=c1c2c(-c3ccccc3)c(-c3ccccc3)n(Cc3ccco3)c2ncn1CCCn1ccnc1`: 2.7 (inactive); for `O=C(NC1CCCCC1)C1CCN(C(=O)c2ccc(-c3ccccc3)cc2)CC1`: 1.1 (inactive).
The same measure for `O=C(OCc1cc2ccccc2[nH]c1=O)C1CCCO1` (configuration not stated): 1.1 (inactive); for `COCCCNC(=O)CCC(=O)NNc1nc2ccccc2c2nc(-c3ccccc3)nn12`: 2.3 (inactive); for `COc1ccc(S(=O)(=O)Nc2ccccc2C)cc1`: 1 (inactive).
Next, `Cn1cccc1C(=O)C(=O)Nc1ccccc1C(F)(F)F`: 1.2 (inactive).
For `O=C(COc1ccc(Cl)cc1)NCc1nnc(SCC(=O)NCCc2ccccc2)o1`, the activation fold was 1.1 (inactive).
Next, `CN(C)CCNc1ccc(-c2nn(C)c(=O)c3ccccc23)cc1[N+](=O)[O-]`: 1 (inactive).
In the case of `Cc1cc(NC(=O)CCC(=O)N(Cc2ccco2)C(C(=O)NC2CCCCC2)c2cccs2)no1` (configuration not stated), the activation fold is 1.1 (inactive).
The same measure for `COc1ccc(/C=C2/SC(=O)N(CC(=O)NCCC(C)C)C2=O)cc1OC`: 1.1 (inactive).
As to `Cc1c(Cl)c(C(=O)NNC(=S)Nc2ccc(F)cc2)nn1C`, the activation fold is 2.7 (inactive).
The same measure for `Cc1cc(NC(=O)CN2CCN(C)CC2)no1`: 1.1 (inactive); for `O=C(CCC(=O)NNc1nc2ccccc2c2nc(-c3ccccc3)nn12)NCCCN1CCCC1=O`: 1.1 (inactive).
Consider `COc1ccc2nc(Nc3nc(CSc4nc5ccccc5[nH]4)cc(=O)[nH]3)nc(C)c2c1`, for which the activation fold was 2.4 (inactive).
With `CCOC(=O)C1(Cc2cccc(OC)c2)CCN(Cc2cnc(C)s2)CC1`, the activation fold was 1 (inactive).
Consider `COc1ccc(CN2CCNC(=O)C2CC(=O)NCc2ccc(C)s2)c(OC)c1` (configuration not stated), for which the activation fold was 1.1 (inactive).
The same measure for `CCN(CC)c1ccc(N=Cc2ccc(N(CC)CC)cc2O)cc1`: 6 (active); for `CCC(C)NC(=O)CSC1=Nc2ccccc2C2=NC(c3ccccc3)C(=O)N12` (configuration not stated): 1 (inactive).
Next, `Cc1cccc(C)c1NC(=O)C1(N(Cc2ccco2)C(=O)c2ccccn2)CCCC1`: 1 (inactive).
Next, `Cc1cc(C)c(NC(=O)CN2CCN(C)CC2)c(C)c1`: 1.2 (inactive).
Take `O=C(O)c1ccc(CNC(=O)c2ccc(C(F)(F)F)cc2)cc1`: the activation fold was 1 (inactive).
Consider `Cc1c(-n2cccc2C=O)cccc1[N+](=O)[O-]`, for which the activation fold was 1.6 (inactive).
Next, `CCOc1ccccc1-c1c2cc(O)c(=O)cc-2oc2cc(O)c(O)cc12`: 0.6 (inactive); `COc1cc(OC)cc(-c2nnc(Nc3nc4c(F)cccc4s3)o2)c1`: 1.2 (inactive); `COc1ccc(C(=O)N/C(=C\c2ccccc2)C(=O)NC(CC(C)C)C(=O)O)cc1` (configuration not stated): 1.1 (inactive).
The same measure for `COc1cc(NC(=O)CN2CCCCC2)c(C)cc1[N+](=O)[O-]`: 1.1 (inactive); for `COc1ccc(C(CNC(=O)CN2C(=O)NC3(CC(C)CC(C)(C)C3)C2=O)N2CCOCC2)cc1` (configuration not stated): 1.2 (inactive).
Regarding `O=C(CCN1C(=O)/C(=C/c2ccccc2)SC1=S)NNC(=O)c1cccnc1`, the activation fold is 1.6 (inactive).
Regarding `COc1cccc(OCCOCCNCCO)c1`, the activation fold was 1.1 (inactive).
The same measure for `CCN1/C(=C/C=C/C=C/c2sc3ccccc3[n+]2CC)Sc2ccccc21`: 53.2 (active).
Next, `CCCCOC(=O)c1ccc(NC(=O)CSCc2n[nH]c(=O)[nH]2)cc1`: 1.4 (inactive); `COc1ccccc1NC(=S)NNC(=O)c1nn(C)c(C)c1Cl`: 1.2 (inactive).
The same measure for `CCn1cc(S(=O)(=O)CC(=O)Nc2ccc3c(c2)OCCO3)c2ccccc21`: 1.1 (inactive); for `Cc1cc([N+](=O)[O-])nn1CC(=O)Nc1cc(F)ccc1F`: 1 (inactive); for `CC(/C=N/NC(=O)Cc1cccs1)=C\c1ccccc1`: 1 (inactive).
Turning to `Cc1sc2nc(-c3ccccn3)[nH]c(=O)c2c1-c1ccccc1`, the activation fold was 1.4 (inactive).
For the compound `COc1ccc(N/C=C\C(=O)c2ccc(Br)cc2)cc1OC`, the activation fold is 1.1 (inactive).
The same measure for `CCOc1ccc(N(C(=O)c2cnsn2)C(C(=O)NC2CCCCC2)c2ccncc2)cc1` (configuration not stated): 1.2 (inactive); for `Cc1nn(CC(=O)NC2C(=O)N3C(C(=O)O)=C(CSc4nnnn4C)CSC23)cc1Br` (configuration not stated): 1.2 (inactive).
As to `N#Cc1c(SCC(=O)O)nc(-c2ccccc2)c2c1CCCC2`, the activation fold was 1 (inactive).
For the compound `CC(=O)c1ccc(NC(=O)COc2ccc3c(c2)OCO3)cc1`, the activation fold is 1.1 (inactive).
With `CC(C)=CCSc1nnc([C@@H](NC(=O)OC(C)(C)C)C(C)C)o1`, the activation fold is 1.1 (inactive).
Next, `Cc1cc(N2CCCCC2)nc(N)n1`: 1.1 (inactive); `CCCCC(=O)Nc1ccc(C(=O)OC2CCCCC2)cc1`: 1 (inactive).
Next, `Cn1cc(Cl)c(C(=O)NC2CCCCCC2)n1`: 1.2 (inactive); `O=C1c2ccc(Br)cc2C(=O)N1c1ccc(Cc2ccncc2)cc1`: 1.1 (inactive).
The same measure for `CCS(=O)(=O)N1CCC(NC(=O)c2ccco2)CC1`: 1.1 (inactive); for `COc1ccc2[nH]c(=O)c(CN(CCN3CCCC3)C(=O)Nc3ccccc3Cl)cc2c1`: 1.1 (inactive).
Turning to `Cc1nn(C)cc1/C=C/C(=O)c1ccccc1`, the activation fold was 1.1 (inactive).
Regarding `Cc1cc(Cl)ccc1OCC(=O)NCCOC(=O)Nc1sc(=S)n(C)c1C`, the activation fold is 1.2 (inactive).
Turning to `O=C(CCN1C(=O)/C(=C\c2ccccc2)SC1=S)NNC(=O)c1cccnc1`, the activation fold is 1.6 (inactive).
The same measure for `CN1CCN(C(c2ccccn2)c2cc(Cl)c3cccnc3c2O)CC1` (configuration not stated): 2.5 (inactive); for `CNC(=O)N(O)C1N(C)C(=O)N(Cc2ccccc2)C1(C)C` (configuration not stated): 1.1 (inactive); for `Cn1c(=O)c2c(ncn2CC(=O)N/N=C/c2ccco2)n(C)c1=O`: 1.1 (inactive).
Turning to `O=C(Nc1ccccc1-c1ccccc1)NC1CC2CCCC(C1)N2Cc1ccc(F)cc1` (configuration not stated), the activation fold is 2.7 (inactive).
The same measure for `CCCC(Oc1ccc(Br)cc1)c1nc2c3cc(OC)c(OC)cc3nc(=S)n2[nH]1` (configuration not stated): 1.2 (inactive); for `COc1ccc(/C=C2\SC(=O)N(CC(=O)NNC(=O)c3ccccc3O)C2=O)cc1OC`: 2.4 (inactive); for `CCNC(=S)NC1CC2CCC(C1)N2Cc1ccccc1` (configuration not stated): 1 (inactive).
As to `Cn1c(=O)c2c(nc(N/N=C3\CCCc4ccccc43)n2Cc2ccc(F)cc2)n(C)c1=O`, the activation fold was 2.2 (inactive).
With `COC(=O)Nc1nnc(CCc2ccccc2)s1`, the activation fold was 0.9 (inactive).
The same measure for `Cc1ccc(O)c(-c2cc(-c3ccccc3[N+](=O)[O-])[nH]n2)c1`: 2.3 (inactive).
The same measure for `Cn1nc(CC(=O)NC2CCCCCC2)c2ccccc2c1=O`: 1.1 (inactive); for `CCOC(=O)CNC(=O)C(CO)NC(=O)OCc1ccccc1` (configuration not stated): 1.1 (inactive); for `CC(C)CNC(=O)C(=O)NNC(=O)c1ccco1`: 1.1 (inactive).
